Rv3671c inh: Rv3671c serine protease inhibitors, primary screen, biochemical, fluorescence polarization, M. tuberculosis H37Rv; actives 0.048% (n = 320,000); inhibition, % at 5.96 µM; P9WHR9; AID 2606, 2010; in the data active means inhibition above about 38%;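 further: extracellular domain of Rv3671c used as enzyme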
Mtb bLac sens: beta-lactam sensitization of Mtb H37Rv, H37Rv; inhibition, % at 25 µM; M. tuberculosis H37Rv growth with meropenem, percent inhibition; actives 0.27% (n = 330,000); AID 434955, 2010; call rule not given here;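 further: growth measured after seven days incubation then overnight dye step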
Mtb UGM inh: M. tuberculosis UGM enzyme inhibitors, primary screen, biochemical, fluorescence polarization, single point | UDP-galactopyranose mutase (Mycobacterium tuberculosis (strain ATCC 25618 / H37Rv)), … | purified UGM, fluorescence polarization probe displacement | inhibition, % at 10 µM | AID 504406, 2011 | actives 0.06% (n = 320,000); in the data active means inhibition above about 10%, passing the limit was not always enough; inconclusive means no clear call, values can overlap the other calls
RecA intein inh: Mtb RecA intein splicing inhibitors, primary screen, biochemical, fluorescence, HTS; Protein RecA (Mycobacterium tuberculosis (strain ATCC 25618 / H37Rv)), P9WHJ3; cell-free RecA intein splicing; inhibition, % (no concentration beside the values); actives 0.75% (n = 290,000); AID 2221, 2009; in the data active means inhibition above about 30%; inconclusive means no clear call, values can overlap the other calls
FBA Mtb inh: Mtb FBA enzyme inhibitors, primary screen, biochemical, fluorescence, strain H37Rv; inhibition, % at 1 µM; actives 2.3% (n = 360,000); purified M. tuberculosis FBA, fluorescence read-out; Fructose-bisphosphate aldolase (Mycobacterium tuberculosis (strain ATCC 25618 / H37Rv)), …
Target sequence (P9WQA3 whole entry, looked up): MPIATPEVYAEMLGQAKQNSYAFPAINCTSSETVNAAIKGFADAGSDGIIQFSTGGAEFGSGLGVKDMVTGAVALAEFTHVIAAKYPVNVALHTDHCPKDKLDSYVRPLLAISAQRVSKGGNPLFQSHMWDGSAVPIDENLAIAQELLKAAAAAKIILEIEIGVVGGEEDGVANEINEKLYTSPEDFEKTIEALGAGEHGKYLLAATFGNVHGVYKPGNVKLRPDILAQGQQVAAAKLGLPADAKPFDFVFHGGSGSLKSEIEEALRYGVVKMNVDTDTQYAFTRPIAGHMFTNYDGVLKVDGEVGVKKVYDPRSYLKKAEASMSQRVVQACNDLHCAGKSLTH
GDH-TPI counter-1: GDH-TPI coupling enzyme inhibitors, primary screen, artefact control for M. tuberculosis FBA inhibitor project, biochemical, absorbance, full deck; GDH-TPI coupled enzyme counterscreen, NADH absorbance; inhibition, % at 4.8 µM; actives 1.2% (n = 360,000); in the data active means inhibition above about 30%
Mtb FBA inh conf: M. tuberculosis aldolase blockers, biochemical, fluorescence, strain H37Rv, confirmation | purified M. tuberculosis FBA, fluorescence read-out | actives 78% (n = 5,600) | inhibition, % at 1 µM | shares compounds with FBA Mtb inh
GDH-TPI counter-2: GDH-TPI coupling enzyme inhibitors, artefact control for M. tuberculosis FBA inhibitor project, biochemical, fluorescence, high throughput; shares compounds with FBA Mtb inh; GDH-TPI coupled enzyme counterscreen; inhibition, % at 1 µM; actives 81% (n = 5,600); in the data active means inhibition above about 10%
Large screens that a line does not name were inactive (follow-up assays come after a bar, where shown). Rows were chosen to be rich in hits. Some 4% of all compounds tested hit in one or more screens of this group. Unless noted, no stated cut-off is given here; in the data, active means inhibition above about 27%; inactive means the rest.

CCOc1ccc2oc(C(=O)OCC(=O)N3C(C)CCCC3C)c(C)c2c1 (configuration not stated)	FBA Mtb inh 48 (no result: RecA intein inh) | Mtb FBA inh conf 91 | GDH-TPI counter-2 87
NC(=O)c1nsc(C(=O)N(c2ccccc2F)C(C(=O)NCc2ccc(F)cc2)c2ccc(O)cc2)c1N (configuration not stated)	FBA Mtb inh 35 | Mtb FBA inh conf 145 | GDH-TPI counter-2 107
CCOC(=O)c1[nH]c2ccc(OC)cc2c1N=CN(C)C	FBA Mtb inh 39 | Mtb FBA inh conf active | GDH-TPI counter-2 175
Oc1ccc(Cl)cc1CNc1cnc2ccccc2c1	FBA Mtb inh 34 | Mtb FBA inh conf active | GDH-TPI counter-2 170
Cc1ccc(CNc2ncnc3ccc(-c4ccc(CO)o4)cc23)o1	FBA Mtb inh 81.4 (no result: Rv3671c inh, Mtb bLac sens, Mtb UGM inh, RecA intein inh) | Mtb FBA inh conf inactive | GDH-TPI counter-2 inactive
Cc1ccc(/C=N/NC(=O)c2cc(-c3cccnc3)nc3ccccc23)cc1	none
NC(=O)c1cccn(Cc2ccc(C(F)(F)F)cc2)c1=O	FBA Mtb inh 52 | Mtb FBA inh conf 96 | GDH-TPI counter-2 72
CN1OC[C@@H]2CN(Cc3ccc(Cl)cc3)[C@H](c3ccc(-n4ccnc4)cc3)C[C@@H]21	none (no result: Rv3671c inh, Mtb bLac sens, Mtb UGM inh, RecA intein inh, GDH-TPI counter-1)
c1ccc2c(c1)[nH]c1cnccc12	FBA Mtb inh 37 | Mtb FBA inh conf 32 | GDH-TPI counter-2 41
COc1ccc(C(=O)/C=C/Nc2ccc([N+](=O)[O-])cc2C)cc1OC	FBA Mtb inh 87.8 | Mtb FBA inh conf 83.2 | GDH-TPI counter-2 74.8
CNc1nc(NC)c2cn[nH]c2n1	none (no result: Rv3671c inh, Mtb bLac sens, Mtb UGM inh, RecA intein inh)
COc1ccc(NC(=O)c2c(C)noc2C(C)C)cc1S(=O)(=O)N1CCCCC1	none (no result: RecA intein inh)
Cc1ccc(S(=O)(=O)N(C)c2ccc(C(=O)NC3CCCCC3)cc2)cc1	none (no result: Rv3671c inh, Mtb bLac sens, Mtb UGM inh, RecA intein inh)
COc1cc(/C=N/NC(=O)c2ccc(-c3ccccc3)cc2)cc(OC)c1OC	none
Cc1cccc(NC(=O)C(C)SCc2nc3sc4c(c3c(=O)[nH]2)CCCC4)n1 (configuration not stated)	FBA Mtb inh 31 | Mtb FBA inh conf 153 | GDH-TPI counter-2 93
CSc1nnc(-c2ccc(S(=O)(=O)N3CCCC3)cc2)n1C	FBA Mtb inh 47 | Mtb FBA inh conf 92 | GDH-TPI counter-2 71
CN1CCN(S(=O)(=O)c2cccc(C(=O)NCCOc3ccccc3F)c2)CC1	none
O=C(c1cccnc1)N1CCC(Oc2ccc(C(=O)N3CCCC(O)C3)cc2)CC1 (configuration not stated)	FBA Mtb inh 27.9 | Mtb FBA inh conf 57.6 | GDH-TPI counter-2 30.4
O=C(Nc1ccc(C(=O)O)cc1)/C(=C\c1ccco1)NC(=O)c1ccc(Br)o1	none
O=C(c1ccc(N2CCCC2=O)cc1)N1CCN(c2ccccc2F)CC1	none
COc1ccc2nc(-c3ccccc3)[nH]c(=O)c2c1	none (no result: Rv3671c inh, Mtb bLac sens, Mtb UGM inh, RecA intein inh)
Cc1cccc(N(C(=O)CNC(=O)c2ccco2)C(C(=O)NC2CCCCC2)c2cccnc2)c1 (configuration not stated)	none
C=CCNc1nc(NCCOc2ccccc2Cl)c2sc(-c3ccccc3)cc2n1	none (no result: Rv3671c inh, Mtb bLac sens, Mtb UGM inh, RecA intein inh)
Cc1c(C)c2ccc(OCC(=O)Nc3ccc(S(N)(=O)=O)cc3)c(C)c2oc1=O	FBA Mtb inh 41.0 | Mtb FBA inh conf 78.3 | GDH-TPI counter-2 73.1
Cn1cc(-c2ccc(Cl)cc2)cc(C#N)c1=O	FBA Mtb inh 56.4 | Mtb FBA inh conf inactive | GDH-TPI counter-2 17.0
Cc1ccc(Cc2c(C)c(C#N)c3[nH]c4ccccc4n3c2=O)cc1	FBA Mtb inh 48 | Mtb FBA inh conf 95 | GDH-TPI counter-2 65
Cc1ccc(S(=O)(=O)c2c(N)n(NC(=O)c3ccco3)c3nc4ccccc4nc23)cc1	FBA Mtb inh 35 | Mtb FBA inh conf inactive | GDH-TPI counter-2 inactive
O=C1CCC(=O)N1c1nc2nc(-c3ccccc3)cc(-c3ccccc3)n2n1	FBA Mtb inh 66 | Mtb FBA inh conf 89 | GDH-TPI counter-2 62
CN(Cc1cccc(F)c1)C(=O)c1ccc(S(=O)(=O)N2CCCCCC2)cc1	none (no result: RecA intein inh)
O=C(Nc1c(C(=O)O)[nH]c2ccccc12)NC1CCCCC1	FBA Mtb inh 35 | Mtb FBA inh conf active | GDH-TPI counter-2 174
CC1(C)Oc2ccc3ccc(=O)oc3c2/C(=C/NNC(N)=S)C1=O	FBA Mtb inh 28 | Mtb FBA inh conf active | GDH-TPI counter-2 197
COc1c(C)oc2cc(O)ccc2c1=O	FBA Mtb inh 87 | Mtb FBA inh conf 58 | GDH-TPI counter-2 40
COc1ccc(-c2nc3ccc(C)cn3c2CC(C)(C)C)cc1OC	none (no result: Rv3671c inh, Mtb bLac sens, Mtb UGM inh, RecA intein inh, GDH-TPI counter-1)
CCCC(NC(=O)Cc1c(C)c2c(cc(C)c3c(C)coc32)oc1=O)C(=O)O (configuration not stated)	FBA Mtb inh 55 | Mtb FBA inh conf inactive | GDH-TPI counter-2 inactive
NS(=O)(=O)c1ccc(NC(=O)COc2ccc(S(=O)(=O)N3CCCC3)cc2)cc1	none
CCN(CC)C(=O)CN1CCC(c2nc3cc(C)c(C)cc3[nH]2)CC1	none
Cc1ccc(NC(=O)[C@@H]2CCCN2S(=O)(=O)c2ccc(Cl)cc2)cc1	none (no result: RecA intein inh)
COc1cc(CC(=O)OCC(=O)NCCc2ccc(S(N)(=O)=O)cc2)cc(OC)c1OC	none (no result: RecA intein inh)
NC(=O)c1ccc(N=Nc2c(O)[nH]c(=O)[nH]c2=O)cc1	none (no result: FBA Mtb inh, GDH-TPI counter-1)
COCc1cc(C)nc2sc(C(=O)Nc3ccc(C(=O)OC)cc3)c(N)c12	none
CN(Cc1cnccn1)C(=O)CC1C(=O)NCCN1Cc1cccc(Oc2ccccc2)c1 (configuration not stated)	FBA Mtb inh 28.4 | Mtb FBA inh conf 85.5 | GDH-TPI counter-2 77.1
COc1ccc2sc(-c3ccc(SC)cc3)c(C#CC(C)(C)O)c2c1	Mtb bLac sens inconclusive, FBA Mtb inh 30, GDH-TPI counter-1 39 (no result: RecA intein inh) | Mtb FBA inh conf inactive | GDH-TPI counter-2 inactive
Cc1c(C)c2ccc(OC(C)C(=O)NCCCN3CCOCC3)c(C)c2oc1=O (configuration not stated)	FBA Mtb inh 32 | Mtb FBA inh conf 74 | GDH-TPI counter-2 60
N#CC(C(=O)NC1CCCCC1)c1nc2ccccc2nc1N1CCN(c2ccc(F)cc2)CC1 (configuration not stated)	none (no result: Rv3671c inh, Mtb bLac sens, Mtb UGM inh, FBA Mtb inh, GDH-TPI counter-1)
CC1C2(C)OCC(C#N)(C(=N)O2)C1(C#N)C#N (configuration not stated)	none (no result: FBA Mtb inh, GDH-TPI counter-1)

Source: PubChem BioAssay
